Screening data as filed in PubChem BioAssay.
Only a selection was taken, and hits are over-represented in it overall.
Pf Dd2 inh – Plasmodium falciparum Dd2 growth inhibition. P. falciparum Dd2 growth, SYBR Green, 72 h. AID 1347417. 120,000 tested, 4.3% active. Potency, µM (series often up to 28.9 µM), usual class: inhibitors; active = well fitted inhibition curve with a large enough effect; also: nearly all actives have a fitted effect of over 65% in size
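Infected erythrocytes (Dd2, 0.3% parasitemia, 2.5% hematocrit final) are added to compound in RPMI-1640/Albumax II medium, grown 72 h at 37C in low oxygen, then lysed with saponin/Triton-X containing SYBR Green and read by fluorescence.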
Hits are given with their value; . = inactive; [ ] = dose if it differs, or a comment.

SMILES	Pf Dd2 inh
COc1cc(CN2CC=C(C)CC2)ccc1OCC(O)CN1CCSCC1 (stereo not drawn)	.
COc1ccccc1CC(=O)N1CCCc2ncc(C(=O)N(C)Cc3ccccc3)cc21	.
Clc1ccc(CN2CCc3nc(Nc4ccc5c(c4)OCCO5)ncc3C2)cc1	.
CCC(=O)N1CCc2c(C(=O)NCc3ccncc3)cccc21	.
NC(=O)[C@@H](Cc1ccccc1)NC(=O)[C@@]1(O)C[C@@H](O)[C@H](O)[C@@H](NC(=O)Cc2cccs2)C1	.
Cc1ccc(S(=O)(=O)c2cn(C)c3cc(N4CCCC4)c(F)cc3c2=O)c(C)c1	10µM
O=C(Cn1ccccc1=O)N1CCC(N2CCSCC2)CC1	.
CCOC(=O)COc1ccc(/C=C(\C#N)c2nc3ccc(C)cc3[nH]2)cc1OC	.
COCCN1CC(CNC(=O)c2cc(Cl)c(C)c(Cl)c2)CC1=O (stereo not drawn)	.
O=C(NCc1cccs1)c1nc(-c2ccc(F)cc2)c2ccccn12	.
CCN1CC(c2ccccc2)CC2(CCN(C(=O)c3cnn(C)c3)CC2)C1 (stereo not drawn)	.
CCS(=O)(=O)Nc1ccc(C2(C(=O)NCc3ccc4c(c3)OCO4)CCCCC2)cc1	11µM
NC(=O)[C@@H]1CCCN1CC[C@H]1CN(C(=O)COc2ccccc2)CC[C@H]1CC(=O)O	.
Cc1ccc(-c2cn3c(n2)sc2cc(C(=O)NCCCc4ccccc4)ccc23)c(C)c1	5.01µM
O=C(c1ccco1)N(Cc1cccnc1)c1nc2c(F)cc(F)cc2s1	.
Cc1nc2ccc(S(=O)(=O)NCC(=O)Nc3ccc(C)c(Cl)c3)cc2s1	.
COc1ccc(CN2CCCCCNC(=O)CC2c2ccccc2)cc1Cn1ccnc1 (stereo not drawn)	2µM
O=C(Nc1ccc(C(F)(F)F)cc1)C1CCCN(S(=O)(=O)c2cccc3cccnc23)C1 (stereo not drawn)	11µM
Cc1cc(F)ccc1OC1CN(CC2CCCCC2)C1	8.9µM
Cc1cccc(C)c1-c1nc(C(=O)NC(C)C)n2ccccc12	13µM
O=C(NCc1ccc(Cl)nc1)c1ccc2ccnn2c1	.
CCOC(=O)c1c(C)oc2nc(C)nc(NCCCN3CCN(c4cc(Cl)ccc4C)CC3)c12	.
Cc1cc(C(=O)N2CCC(N3C(=O)C(OCC4CC4)C34CCOCC4)CC2)n(C)n1 (stereo not drawn)	.
Cc1ccc(-c2nc3cc(Cl)ccc3o2)cc1NC(=O)c1cc([N+](=O)[O-])ccc1N1CCOCC1	.
COCCN1C(=O)c2ccccc2C(C(=O)Nc2ccc(OC)c(OC)c2)C12CCCC2 (stereo not drawn)	.
SMILES	Pf Dd2 inh
COCc1nncn1C1CCN(S(=O)(=O)c2ccc(Br)cc2)CC1	.
O=C(c1cccc(C(F)(F)F)c1)N1CCN(C2CCN(Cc3cccnc3)C2=O)CC1 (stereo not drawn)	.
COc1ccc(-n2ncc(C(=O)Nc3ccc(C)cc3Cl)c2C2CCN(C(=O)OC(C)(C)C)CC2)cc1	.
Cc1ccc(C(=O)N2CCC(c3c[nH]c4ccccc34)(c3c[nH]c4ccccc34)CC2)cc1	2µM
CCC(=O)N1CCC2(CC1)OCC(C(=O)NCC(C)C)N2C(=O)c1cccc(OC)c1 (stereo not drawn)	.
CN(C)C(=O)CN1CCCc2nc(C3CC3)ncc2C1=O	.
Cc1c(CC(=O)N2CCOCC2)c2c(n1Cc1ccccc1F)CCCC2=O	.
CC(=O)N1CCc2c(sc3c2c(=O)n(Cc2ccccc2)c(=O)n3Cc2cccc(Cl)c2)C1	10µM
Cc1cc(C)cc(NC(=O)C2CCCN2S(=O)(=O)c2cccc3nsnc23)c1 (stereo not drawn)	3.16µM
COCC1CCN(C(=O)C2CCCN(C(=O)c3ccccc3)CCC(=O)NCC2)CC1 (stereo not drawn)	.
CS(=O)(=O)N1CCCC1c1noc(CCC(=O)N2CC=C(c3ccccc3)CC2)n1 (stereo not drawn)	.
Cn1ccnc1C(=O)N1CCCC1c1nc(CCOCC2CCCC2)no1 (stereo not drawn)	.
NC(=O)[C@@H]1CCCN1CC[C@H]1CN(S(=O)(=O)c2ccccc2)CC[C@H]1CC(=O)O	.
CCn1cc(CN2CCN(C(=O)Cc3c(C)noc3C)CC2)ccc1=O	.
Cc1cnn(CCC(=O)N2CCC3(CCOCC3)CC2)c1	.
CCOC(=O)N1CCc2c(sc3c2c(=O)n(-c2ccc(Cl)cc2)c(=O)n3CC(=O)c2ccc(F)cc2)C1	.
CCOc1ccccc1CN1CCc2nc(N3CCN(c4ccccc4F)CC3)ncc2C1	8.9µM
CN(C)S(=O)(=O)N1CCCN(S(=O)(=O)c2ccccc2)CCC(=O)NCC1	.
O=C(NCCc1noc(C2CC2)n1)Nc1cccc(C(F)(F)F)c1	.
Cc1noc(C)c1[S+](=O)([O-])N1CCC2(C1)C(=O)N(Cc1ccccc1)c1ccccc12 (stereo not drawn)	.
COCC[C@]1(O)CCN(C(=O)COc2ccc3c(c2)OCO3)C[C@H]1C	.
